Results on 40 molecules are retold here after ChEMBL document CHEMBL1157539, “Thousands of chemical starting points for antimalarial lead identification” (Nature, 2010).

The structures appear in SMILES notation.

This experiment deals with HepG2. In words: GSK_TCMDC: Percent inhibition of human HepG2 cell line. Test compounds present at 10uM. The class given is functional.
The term Inhibition denotes how much of the control response was suppressed. `O=[N+]([O-])c1cc2c(cc1C=NNc1nc(=Nc3ccccc3)[nH]c(=Nc3ccccc3)[nH]1)OCO2`: the Inhibition is listed as 0%.

The molecule `NC(=O)C1Cc2ccccc2CN1CC(=O)Nc1ccccc1Sc1ccccc1` (stereo not given) showed an Inhibition of 5%.

Regarding `NCCCNc1nc(Nc2ccc(C(F)(F)F)cc2F)c2c(=O)[nH]ccc2n1.O=C(O)C(F)(F)F`, the Inhibition amounted to 23%.

As to `Cc1cc(Nc2ccccc2)nc(NCCOc2ccccc2)n1.Cl`, the Inhibition came out at 0%.

Regarding `Cc1cc(NC(=O)CCCN2CCN(c3cccc(Cl)c3Cl)CC2)ccc1N1CCN(C(C)C)CC1.Cl`, the Inhibition is listed as 86%.

As to `CCCc1cc(Cc2cnc(N)nc2N)cc2c1OC(C)C2C.Cl` (stereo not given), the Inhibition is 32%.

Consider `CCC(O)c1ccc(Br)cc1NC(=O)c1cccc(Cl)c1` (stereo not given), for which the Inhibition was found to be 0%.

The molecule `Clc1cc(Nc2ccnc3ccc(Br)cc23)ccc1Oc1ccc2ccccc2c1Cl` registered an Inhibition of 5%.

`O=C(NCCCCCN1CCC(c2c[nH]c3ccccc23)CC1)Nc1cccc(Cl)c1` returned an Inhibition of 36%.

For the molecule `CC(=O)Nc1ccc(CN2CCCN(c3cc(NC(=O)c4cccc(C)c4)ccn3)CC2)cc1.O=C(O)C(F)(F)F`, the Inhibition is recorded as 0%.

The molecule `CCN1CCC(N(Cc2ccc(-c3ccc(C(F)(F)F)cc3)cc2)C(=O)CCCCn2c(CCc3cccc(F)c3F)nc(=O)c3ccccc32)CC1` showed an Inhibition of 54%.

Molecule `COc1ccc(C2=CCN(c3ccc(Cl)c(Cl)c3)C2=O)cc1OCCN1CCCCC1.Cl` yielded an Inhibition of 19%.

`CC(C)(C)SC1SC(SC(C)(C)C)C(OC(=O)c2ccccc2)C(OC(=O)c2ccccc2)C1OC(=O)c1ccccc1` (stereo not given) registered an Inhibition of 0%.

`CC(C)=CCc1c(-c2ccc(O)cc2O)oc2c3c(cc(O)c2c1=O)OC(C)(C)C=C3` [MORUSIN] gave an Inhibition of 1%.

In the case of `COc1cccc(CNC(=O)c2ccnc(-c3cccc(CN(C)C4CCN(C)CC4)c3)c2)c1.O=C(O)C(F)(F)F`, the Inhibition turned out to be 19%.

Take `CC(C)(C)OC(=O)N1CCC(C2CCN(C(=O)OC(C)(C)C)CC2)CC1`: the Inhibition came out at 0%.

`CC(=O)Nc1ncc(C(=O)Nc2cccc(-c3ccc(-c4nc5cc(C(F)(F)F)ccc5[nH]4)s3)c2)s1` registered an Inhibition of 90%.

`Cc1ccccc1C1CCN(C2CCC(NC(=O)/C=C/c3ccc(F)cc3)CC2)CC1` (stereo not given) returned an Inhibition of 61%.

Molecule `CCCCCCNc1cc(C)nc2ccc(OC)cc12.Cl` returned an Inhibition of 19%.

Turning to `Cc1cc2nc(-c3ccc(C(=O)NCc4ccc(Cl)c(Cl)c4)cc3)[nH]c2cc1C`, the Inhibition was determined as 6%.

As to `COc1c(C2CCN(CCCCNC(=O)c3ccc(-c4ccc(Cl)cc4)cn3)CC2)ccc2c1CCCC2`, the Inhibition turned out to be 100%.

`COc1ccc(CNCc2ccccc2)cc1-c1ccc(S(=O)(=O)NCCN2CCCC2)s1.O=C(O)C(F)(F)F` registered an Inhibition of 32%.

As to `COc1cccc(-c2cnc(N)c(-c3nc4ccc(C(F)(F)F)cc4[nH]3)c2)c1.Cl`, the Inhibition came to 5%.

The molecule `Cc1cccc2nc(-c3ccc(-c4cccc(CN5CCC(N)C5)c4)s3)[nH]c12.O=C(O)C(F)(F)F` (stereo not given) had an Inhibition of 16%.

Regarding `CCC(C)CN1CCN(c2ccc(NC(=O)c3cccs3)cc2)CC1C.O=C(O)C(F)(F)F` (stereo not given), the Inhibition stood at 0%.

The molecule `Cc1cccc2nc(-c3cccc(-c4ccc(C(=O)NCCc5ccc(O)c(=O)[nH]5)cc4)c3)[nH]c12` showed an Inhibition of 20%.

`CN(C)CC1CCCN1Cc1ccccc1-c1cnn(C)c(=O)c1Oc1ccc(F)cc1.O=C(O)C(F)(F)F` (stereo not given) had an Inhibition of 29%.

In turn, `CCCCn1c(=N)c(C(=O)NCc2cccnc2)cc2c(=O)n3cccc(C)c3nc21` gave an Inhibition of 7%.

In turn, `Fc1ccc2[nH]ccc(=NN=Cc3ccccc3Cl)c2c1` yielded an Inhibition of 3%.

`Cl.O=C(c1cccc(COc2ccc3c(c2)CCN(C2CCCC2)CC3)c1)N1CCN(c2ccncc2)CC1` gave an Inhibition of 49%.

For `CNCCNCc1cccc(-c2ccc(-c3nc4cccc(C)c4[nH]3)s2)c1.O=C(O)C(F)(F)F`, the Inhibition came out at 10%.

Consider `COc1cc2nc(NCCc3ccccc3)nc(NCc3nccs3)c2cc1OC`, for which the Inhibition is 1%.

Consider `N=C(N)NN=Cc1c[nH]c2ccc(-c3ccccc3)cc12.O=C(O)/C=C\C(=O)O`, for which the Inhibition is on record as 15%.

In turn, `CCCC(=O)NC(c1cccs1)c1cc(Cl)c2cccnc2c1O` (stereo not given) yielded an Inhibition of 51%.

The molecule `Cl.Oc1ccccc1CNCC12CC3CC(CC(C3)C1)C2` had an Inhibition of 0%.

In the case of `CN(C)CCNC(=O)[C@H](CC1CCCCC1)NC(=O)c1ccc(O)c(-c2ccc(Cl)c(Cl)c2)c1`, the Inhibition is recorded as 0%.

`Cc1cccc2nc(-c3ccc(-c4ccc(NC(=O)C5CCN(C)CC5)cc4)cc3)[nH]c12` yielded an Inhibition of 28%.

The molecule `Fc1cccc(COc2ccc(Nc3ncnc4sc(C#CCNC5CCCC5)cc34)cc2Cl)c1` displayed an Inhibition of 3%.

In turn, `Cc1onc(-c2c(Cl)cccc2Cl)c1C(=O)NC1=NC(C)(C)ON1c1ccccc1` yielded an Inhibition of 6%.

For `CC[C@H](C)[C@@H](C(=O)N1CCOCC1)N1CC[C@H](NS(=O)(=O)CC(C)(C)c2ccc(Cl)cc2)C1=O`, the Inhibition is 0%.
